CHX counter – Cycloheximide Counterscreen for Small Molecule Inhibitors of Shiga Toxin. 12% of 300,000 active. max response, %. cell reporter, cycloheximide protein synthesis inhibition counterscreen. AID 2314, 2010; in the data active = max response mostly above about 13%, no sharp cut-off; inactive = mostly below about 14%; also: read at 38.3 µM for the half of the compounds with a filed dose; 0% is about no effect
NS1 inh – qHTS Assay for Inhibitors of Influenza NS1 Protein Function. AID 2326, 2010. 0.4% of 270,000 active. Potency, µM (highest dose often 46.1 µM), for inactives: top-dose activity, positive = more growth; also: potency is read from the fitted curve at half-maximal effect; actives are rising curves; nearly all actives have a fitted effect of over 50% in size
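S. cerevisiae expressing influenza A NS1, grown in glucose, washed, then diluted 1:100 into pH 6.0 -URA galactose medium with 23 nl compound. Growth recovery read as OD600; NS1-free strain serves as control.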
Shiga inhibitor – A qHTS for Small Molecule Inhibitors of Shiga Toxin; Vero cells, Shiga toxin protein synthesis inhibition reporter; inhibition, % at 38.7 µM; 9.2% of 290,000 active; AID 2315, 2010; in the data active = inhibition mostly above about 28%, no sharp cut-off; inactive = mostly below about 43%; also: 0% is about no effect
SARS PLP yeast – qHTS of Yeast-based Assay for SARS-CoV PLP. S. cerevisiae expressing SARS-CoV PLpro, growth rescue. Potency, µM (top dose mostly 32.9 µM), for inactives: at the highest dose activity, positive = growth rescue, usual class: activators. 0.19% of 330,000 active. AID 485353, 2010; also: potency is read from the fitted curve at half-maximal effect; 0% is about no effect; nearly all actives have a fitted effect of over 55% in size
Active calls of the source: *; ? = inconclusive; · = no result given; + = active, no number; [ ] = dose if it differs, or a comment. Most compounds without a hit are left out; they make up all but 12% or so of the library. Unless noted, calls follow the shape of the full dose curve.

SMILES	CHX counter	NS1 inh	Shiga inhibitor	SARS PLP yeast
COc1cccc(/C=C/C(=O)NNC(=O)c2cc(C)oc2C)c1	·	·	·	0.5%
CCOC(=O)N1CCN(C(=O)COc2ccc3c(c2)C(=O)CC(C)(C)O3)CC1	-3.0	·	-5.6	-3.2%
COc1ccc2c(=O)c(C(=O)NCCc3ccc(OC)c(OC)c3)c[nH]c2c1	-0.9	-2.1%	-8.6	0.6%
Cc1ccn2cc(-c3cccc(NC(=O)CCC(=O)O)c3)nc2c1	-0.4	12.1%	4.7	-11.4%
C/C(=N\NC(=O)c1c(Cl)c(C)nn1C)c1cccc(NC(=O)C2CCCC2)c1	14.3*	-30.0%	37.6	1.7%
CCOC(=O)c1sc(NCCNc2nc(C)c(C(=O)OCC)s2)nc1C	-2.9	0.9%	8.2	0.8%
Cc1ccc(/C=N/NC(=O)CSc2nc3ccccc3[nH]2)o1	17.9*	4.2%	21.3	0.7%
Cc1cc(O)ccc1N/C=C1\CCCC1=O	13.4*	17.5%	41.9*	-1.8%
Nc1nnc(SCc2ccc([N+](=O)[O-])cc2)s1	8.0*	6.0%	22.5	1.7%
CCOc1ccc(NC(=O)CCS(=O)(=O)c2ccc(C)cc2)cc1	1.7	3.1%	-16.8	1.7%
N#C/C(=N\Nc1ccccc1Cl)C(=O)c1ccccc1	14.0	-128.8%	-7.9	-11.8%
O=C(NC1C2CC3CC(C2)CC1C3)c1ccc2c(c1)OCO2 (stereo unspecified)	27.7*	·	35.7*	-5.6%
COc1cccc(Oc2ccc(C(F)(F)F)cc2NC(=O)CCc2nc3ccccc3c(=O)[nH]2)c1	43.1*	29.4%	55.3*	9.1%
O=C(CSc1nnnn1C1CCCC1)N1CCOCC1	36.2*	-1.1%	39.3	-1.3%
CCC1CCCCN1C(=O)c1ccc(OC2CCN(C(=O)CCOC)CC2)cc1 (stereo unspecified)	15.9*	-6.7%	11.3	0.3%
C/C(=N\NC(=O)CN1CCN(Cc2ccccc2)CC1)c1cccs1	1.1	-4.4%	-2.8	-0.2%
CCCN1C(=O)c2ccc(C(=O)Nc3cc(C)ccc3O)cc2C1=O	55.9*	19.7%	139.0*	6.0%
CCCc1nnc(NC(=O)CSc2nc3ccccc3[nH]2)s1	19.2*	·	44.0*	0.2%
COc1ccc(CC(=O)Nc2cc(C)ccn2)cc1	42.0*	4.0%	86.3*	0.3%
COc1ccc(C(=O)NNC(=O)c2ccncc2)cc1[N+](=O)[O-]	-6.0	4.6%	-11.9	-0.1%
O=C1C2C3CCCC3=C3CCCC3C2C(=O)N1c1ccccc1Cl (stereo unspecified)	6.8	·	2.4	·
CCOC(=O)c1sc(NC(=O)C2CC2)cc1C	15.3*	-125.7%	38.2*	-19.5%
Cc1cc(N=NC(=O)c2ccccc2O)c2ccccc2c1O	40.0*	·	125.8*	-8.3%
O=C1C(=O)N(CCCn2ccnc2)C(c2ccccn2)/C1=C(/O)c1ccccc1 (stereo unspecified)	-6.9	7.8%	-8.8	0.6%
Cc1nc(SCc2ccccc2C)n[nH]1	18.6*	-40.9%	+	-10.3%
SMILES	CHX counter	NS1 inh	Shiga inhibitor	SARS PLP yeast
Cc1ccccc1OCCn1cnc2cc([N+](=O)[O-])ccc2c1=O	8.6	·	19.8	-1.5%
NC(=O)c1ccc(-c2ncc(-c3ccccc3)o2)cc1	43.6*	-8.3%	85.3*	-8.2%
O=C(c1ccc(C(=O)N2CCCc3ccccc32)s1)N1CCCc2ccccc21	-2.1	-105.3%	-12.6	-21.5%
N#C/C(=C\c1ccc(OC(F)F)cc1)C(=O)N1CCCCC1	27.5*	-45.9%	46.1*	-12.6%
Cc1ccc(CNC(=O)CCc2ccc(S(=O)(=O)NC3CCCCC3)cc2)cc1	-4.9	-27.9%	20.3	-2.9%
O=c1c(-c2ccc(F)cc2)coc2c3c(ccc12)OCCO3	44.3*	-7.9%	87.1*	-1.3%
Cc1ccc(NC(=O)C2CCCN(c3ncccn3)C2)cc1F (stereo unspecified)	23.5*	-8.0%	54.5	-2.8%
CC(NC(=O)c1ccccc1NC(=O)c1ccccc1)C(=O)N1CCOCC1 (stereo unspecified)	-2.2	15.0%	-5.1	6.4%
CN1C(=O)/C(=C\c2ccc(N3CCCCCC3)cc2)C(=O)NC1=S	16.6	-1.7%	-0.7	2.5%
COc1cccc(C2CC(c3ccc(NS(C)(=O)=O)cc3)=NN2C(=O)c2ccccc2)c1OC (stereo unspecified)	51.2*	·	133.6*	1.4%
c1cnc2c(Oc3ncnc4sccc34)cccc2c1	11.2	·	27.3	-4.7%
CNC(=O)NC(=O)C(C)OC(=O)c1oc2ccccc2c1CSc1ccc(Cl)cc1 (stereo unspecified)	0.5	11.8%	41.1	-17.3%
CCCOc1ccc(C(=O)Nc2ccc(NC(=O)c3cccs3)cc2)cc1	13.3	11.5%	49.5*	1.8%
COC(=O)C(C(=O)OC)C(c1ccccc1)C(C(=O)c1ccccc1)[N+](=O)[O-] (stereo unspecified)	-0.4	-3.1%	-4.4	0.1%
COc1ccc(S(=O)(=O)NCc2ccc(C(=O)O)cc2)cc1	-3.1	4.5%	-1.4	0.4%
Cc1nn(C)cc1C(C)NC(=O)c1cc(COc2ccc(F)c(F)c2)on1 (stereo unspecified)	33.1*	-3.5%	18.4	-3.8%
CC1CCN(c2ncnc3c2cnn3-c2ccccc2)CC1	42.4*	-54.0%	75.3*	-4.2%
O=C(CSc1nc(-c2ccccc2)cc(=O)[nH]1)Nc1ccc(F)c(F)c1	9.4	1.6%	13.7	-0.8%
Cc1cccc(C2NC(c3cccc(C)c3)C(C)C(=O)C2C)c1 (stereo unspecified)	0.3	3.9%	-6.2	-2.7%
Cc1nn(C)c(C)c1C(C)NC(=O)c1cc(COc2ccc(F)c(F)c2)on1 (stereo unspecified)	33.1*	3.5%	47.0*	29.0%
CCOC(=O)CCCc1sc(N)nc1-c1[nH]c(=O)[nH]c1C	-0.8	?	7.0	7.8%
COc1cccc(/C=C/C(=O)OCC(=O)Nc2ccc(Cl)cn2)c1	-1.9	·	-3.5	-1.5%
Cc1cnc(C(=O)Nc2ccccc2-c2ccc(C)o2)cn1	6.7	-12.8%	-18.5	6.3%
Cc1cccc(N2N=C(C(=O)OCC(=O)c3ccccc3)CCC2=O)c1	·	·	·	-10.7%
O=C(/C=C/c1ccc(Cl)cc1Cl)N1CCc2ccccc21	31.7*	5.4%	61.2*	4.3%
SMILES	CHX counter	NS1 inh	Shiga inhibitor	SARS PLP yeast
Nc1c2c(nc3sc4c(c13)CCCCC4)CCCCC2	51.2*	-38.8%	58.6*	-23.4%
O=C(O)CCN1C(=O)/C(=C/c2ccc(-c3nc4ccccc4s3)o2)SC1=S	12.5	10.7%	17.4	-4.1%
FC(F)Oc1ccc(NC(=S)NCCc2ccccn2)cc1	28.9*	·	45.2	6.4%
COc1ccc2oc(C(=O)NCCC(C)C)c(C)c2c1	58.1*	·	89.1	-5.0%
O=C1N(CCCl)c2ccc(Br)cc2C12OCCO2	4.1	-8.8%	·	-1.3%
Oc1ccc(Nc2nc(-c3ccccc3F)nc3ccccc23)cc1	-1.0	1.2%	-4.1	0.2%
Cc1ccccc1NC(=O)NC1(C(=O)NCc2ccco2)CCCCC1	-8.3	13.5%	3.2	3.1%
Cc1ccc(-c2cc(C(=O)N/N=C/c3c(C)nn(C)c3C)c3ccccc3n2)c(C)c1	-6.4	?	-11.5	3.2%
